Pol beta inh: blocks human DNA polymerase beta activity; hit rate 1.3% among 340,000; Pol beta primer extension/strand displacement, fluorescence kinetic; Potency, µM (highest dose often 114 µM), inactives show at the top dose activity change, negative = inhibition, usual class: inhibitors; AID 485314; P06746; note: % is set by controls: 0 for no effect and ±100 for the full control effect
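Pol beta (10 nM) and compounds were preincubated 15 min at room temperature, then 50 nM substrate (final) started primer extension/strand displacement. Reads were taken at 0 and 10 min; concentration-response data were fitted to a four-parameter Hill equation.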
Pol kappa inh: blocks human DNA polymerase kappa activity; Q9UBT6; purified Pol kappa, fluorescent DNA synthesis assay, 10 min; Potency, µM (top dose mostly 107 µM), inactives show at the highest dose activity, negative = inhibition, hits mostly inhibitors; hit rate 0.53% among 400,000; AID 588579; note: % is set by controls: 0 for no effect and ±100 for the full control effect
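Enzyme at 10 nM met test compounds for 15 min at room temperature. Substrate addition (50 nM final) began the reaction, which was monitored by fluorescence at 0 and 10 min.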
POLI inh: blocks human DNA polymerase iota activity; Pol iota fluorescent replication assay, 10 min; Potency, µM (titrated, usually from 115 µM), for the others: top-dose activity, negative = inhibition, usual class: inhibitors; hit rate 1% among 390,000; AID 588590
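Pol iota at 10 nM preincubated 15 min with compounds at room temperature; reaction started with fluorescent substrate, 50 nM final. Fluorescence read kinetically at 0 and 10 min; buffer-only wells as negative control.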
APE1 inh-1: blocks human APE1 abasic DNA cleavage | P27695 | recombinant APE1, TAMRA/BHQ-2 abasic DNA cleavage fluorescence | Potency, µM (highest dose often 65.8 µM), without a hit: at the top dose activity change, negative = inhibition, usual class: inhibitors | hit rate 0.35% among 350,000 | AID 2517;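 note: plate controls were vehicle for no effect and reference inhibitor for full effect; nearly all actives have a fitted effect of over 55% in size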
Target sequence (P27695 whole entry, looked up): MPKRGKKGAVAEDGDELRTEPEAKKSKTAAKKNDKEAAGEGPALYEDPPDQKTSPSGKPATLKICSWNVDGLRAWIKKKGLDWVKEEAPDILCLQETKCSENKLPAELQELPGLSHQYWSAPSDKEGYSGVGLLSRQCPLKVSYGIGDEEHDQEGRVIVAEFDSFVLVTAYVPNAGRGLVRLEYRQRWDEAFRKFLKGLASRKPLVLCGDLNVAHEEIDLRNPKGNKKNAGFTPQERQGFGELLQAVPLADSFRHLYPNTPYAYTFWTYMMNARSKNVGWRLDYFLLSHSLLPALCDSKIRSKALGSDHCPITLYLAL
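Step 1: APE1 (0.75 nM) with compound, 15 min RT. Step 2: add 50 nM fluorophore/quencher THF duplex. Step 3: three fluorescence reads 60 s apart (525/598 nm); read 3 minus read 1 = reaction progress.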
GLS inh: blocks human kidney-isoform glutaminase activity; Potency, µM (titrated, usually from 45.5 µM), without a hit: at the highest dose activity change, negative = inhibition, usual class: inhibitors; hit rate 0.21% among 410,000; AID 624170; GLS enzymatic activity, qHTS titration; note: % is set by controls: 0 for no effect and ±100 for the full control effect
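Compounds were pin-transferred onto hKGA, after which L-glutamine (1 mM solution) and a detection mix of glutamate oxidase, HRP and Amplex Red were added. Initial and 30 min RT fluorescence reads were collected.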
POLH inh: DNA polymerase eta (human) inhibition; Q9Y253; recombinant Pol eta, fluorescent DNA replication assay; Potency, µM (series often up to 114 µM), for inactives: top-dose activity change, negative = inhibition, actives largely listed as inhibitors; hit rate 1.2% among 390,000; AID 588591; note: % is set by controls: 0 for no effect and ±100 for the full control effect
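Fluorescent replication assay: 50 nM final substrate added after a 15 min room-temperature compound preincubation with 10 nM enzyme. Signal taken at 0 min and again at 10 min.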
APE1 dye cs: counter-screen for APE1 inhibitors: DNA dye displacement; shares compounds with APE1 inh-1; hit rate 7% among 480; Potency, µM (highest dose often 28.5 µM), for inactives: at the top dose activity change, negative = inhibition, most hits filed as inhibitors; AID 2564; DNA fluorescent dye displacement counterscreen, fluorescence;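 note: loss of thiazole orange fluorescence as the dye is displaced from duplex DNA; 0% = ThO with dsDNA and no compound and -100% = ThO without dsDNA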
EndoIV counter: Endo IV (E. coli) inhibition counter-screen. shares compounds with APE1 inh-1. E. coli Endo IV, fluorogenic AP-site DNA cleavage. Potency, µM (highest dose often 27.1 µM), without a hit: at the highest dose activity change, negative = inhibition, actives largely listed as inhibitors. hit rate 4% among 560;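 note: plate controls were uninhibited enzyme wells for no effect and no enzyme buffer wells for full effect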
APE1 inh-2: confirmation of inhibitors of human APE1 endonuclease; AID 2572; purified APE1, fluorogenic abasic-site DNA cleavage; hit rate 44% among 750; shares compounds with APE1 inh-1; Potency, µM (doses to about 57.1 µM), without a hit: top-dose activity change, negative = inhibition, actives largely listed as inhibitors; note: % is set by controls: 0 for no effect and ±100 for the full control effect; nearly all actives have a fitted effect of over 30% in size
APE1 FP: compounds that displace a DNA probe from human APE1. shares compounds with APE1 inh-1. hit rate 7% among 480. Potency, µM (doses to about 28.5 µM), for inactives: at the top dose activity, negative = inhibition, most hits filed as inhibitors. APE1 binding to TAMRA-labelled double-stranded DNA, fluorescence polarization displacement; note: % is set by controls: 0 for no effect and ±100 for the full control effect
Numbers without * were called inactive; [ ] = remark or other dose. An excerpt weighted towards active compounds, which were near 2.4% of everything screened. Calls come from the whole dose curve; as a rule, active = well fitted curve in the direction sought with a large enough effect; inconclusive = small, poorly fitted or top-dose-only effect, or another doubt; inactive = no such curve, though single readings can be large; an effect the other way counts as inactive or inconclusive. Potency is the fitted concentration of half-maximal effect.

Screening CCC1=NNc2cccc3c(OC)ccc1c23 returned Pol beta inh -12.5%, APE1 inh-1 inconclusive, APE1 dye cs inconclusive, EndoIV counter 8.2%, APE1 inh-2 -6.0%[24.4 µM] and APE1 FP 1.1%.
For Cc1nn(-c2ccccc2)c(C)c1S(=O)(=O)O the results were Pol beta inh inconclusive, Pol kappa inh -0.2%, POLI inh inconclusive, APE1 inh-1 -1.5%, GLS inh -9.0%, POLH inh -6.2% and APE1 inh-2 inconclusive.
O=C(O)c1cc(-c2ccc(/C=N/N3C(=O)C4C5C=CC(C6CC56)C4C3=O)o2)ccc1Cl (stereo unspecified) was read as Pol beta inh 39.8µM*, Pol kappa inh -8.0%, POLI inh 34.5%, APE1 inh-1 inconclusive, GLS inh 14.9%, POLH inh inconclusive and APE1 inh-2 inconclusive.
For Cn1cccc1CNC(=O)Nc1ccccc1 the results were Pol beta inh 0.3%, Pol kappa inh -1.9%, POLI inh -7.6%, APE1 inh-1 -9.3%, GLS inh 2.8% and POLH inh -5.1%.
Screening CC1=C(c2ccc(Cl)cc2)[N+](=O)C(C)(C)N1[O-] returned Pol beta inh 21.6%, Pol kappa inh 9.3%, POLI inh inconclusive, APE1 inh-1 1.0%, GLS inh -10.1% and POLH inh -1.3%.
COc1ccc(Cn2c(C)nc3c(c(=O)c4ccccc4n3C)c2=O)cc1 was read as Pol beta inh 0.7%, Pol kappa inh -5.3%, POLI inh 148.6%, APE1 inh-1 3.4%, GLS inh 26.7% and POLH inh -7.6%.
`CCN(CC)CCCN1C(=O)C(O)=C(C(=O)c2cc3cccc(OC)c3o2)C1c1ccncc1` (stereo unspecified) gave Pol beta inh 19.7%, Pol kappa inh 0.0%, POLI inh 11.4%, APE1 inh-1 -6.6%, GLS inh 10.8% and POLH inh 3.7%.
`Cc1ccc(S(=O)(=O)/N=C2/NC(=O)/C(=C\c3ccco3)S2)cc1` gave Pol beta inh -20.9%, Pol kappa inh -7.8%, POLI inh -5.0%, APE1 inh-1 -11.4%, GLS inh 33.4% and POLH inh inconclusive.
Screening CC1Cc2ccccc2N1S(=O)(=O)c1nnc(NC(=O)c2ccccc2)s1 (stereo unspecified) returned Pol beta inh 0.3%, Pol kappa inh 10.6%, POLI inh 8.4%, GLS inh 14.5% and POLH inh -16.7%.
`COc1ccccc1NC(=O)CN1C(=O)C(c2ccc(F)cc2)=NC12CCCCC2` gave Pol beta inh -23.3%, Pol kappa inh -8.0%, POLI inh 21.2% and GLS inh -4.9%.
C=C(CO)C1Cc2cc(C(C)=O)ccc2O1 (stereo unspecified) was read as Pol beta inh inconclusive, Pol kappa inh inconclusive, POLI inh inconclusive, APE1 inh-1 20µM*, GLS inh -4.3%, POLH inh 20µM*, APE1 dye cs 1.9%, EndoIV counter 7.6%, APE1 inh-2 10µM* and APE1 FP -36.9%.
`CCN1CCN(c2ccc(Cl)cc2NC(=O)c2ccco2)CC1` gave Pol kappa inh 22.2%, POLI inh 14.6%, APE1 inh-1 25.1%, GLS inh -1.9% and POLH inh -8.0%.
Screening Cc1nc(-c2ccc(S(=O)(=O)Nc3ccc(C#N)cc3)cc2)co1 returned Pol beta inh -25.5%, Pol kappa inh -10.2%[60.1 µM], POLI inh -2.5%, GLS inh 2.9% and POLH inh -0.1%.
`O=C(CS(=O)(=O)c1cn(CC(=O)N2CCOCC2)c2ccccc12)Nc1ccccc1` gave Pol beta inh -0.6%, Pol kappa inh -3.2%, POLI inh 10.2%, APE1 inh-1 -3.5%, GLS inh -9.3% and POLH inh -9.8%.
Cn1nccc1NC(=O)Nc1ccccc1 was read as Pol beta inh 0.1%, Pol kappa inh -5.7%, POLI inh -14.0%, APE1 inh-1 22.1%, GLS inh 20.6% and POLH inh -4.0%.
`CCOc1cc(N2CCOCC2)c(OCC)cc1NC(C)C(=O)N1CCN(CC)CC1` (stereo unspecified) gave Pol beta inh inconclusive, Pol kappa inh inconclusive, POLI inh 12.6µM*, APE1 inh-1 10µM*, GLS inh inconclusive, POLH inh -7.5% and APE1 inh-2 inconclusive.
CC(=O)Oc1ccc2c(=O)c(/C=N/c3cc(=O)[nH]c(=S)[nH]3)coc2c1 was read as Pol beta inh -16.9%, Pol kappa inh -21.9%, POLI inh inconclusive, APE1 inh-1 5.9%, GLS inh 10.9%, POLH inh inconclusive and APE1 inh-2 -38.7%.
For CC(C)(C)C(=O)[C@@H]1[C@@H]2C(=O)N(Cc3ccccc3)C(=O)[C@@H]2[C@H]2c3ccccc3C=CN12 the results were Pol beta inh 1.9%, APE1 inh-1 inconclusive and APE1 inh-2 -14.2%.
For Cc1cc(/C=N/NC(=O)c2cccc(N(C)C)c2)c(C)n1-c1cc(C(=O)O)cc(C(=O)O)c1 the results were Pol beta inh 17.8µM*, Pol kappa inh 31.6µM*, POLI inh 10µM*, APE1 inh-1 28.2µM*, GLS inh -0.6%, POLH inh 20µM*, APE1 dye cs -7.6%, EndoIV counter 7.5%, APE1 inh-2 inconclusive and APE1 FP -4.8%.
Screening CC1CC1c1ccc(/C=C(\C#N)C(=O)Nc2cc(Cl)ccc2Cl)o1 (stereo unspecified) returned Pol beta inh -26.5%, Pol kappa inh 7.3%, POLI inh -4.9%, APE1 inh-1 -3.4%, GLS inh 0.0% and POLH inh -20.8%.
